Test results from publication PMC5540273 (PLoS ONE, 2017).

Tests used:
Settings in all cases: concentration: 1 μM, replicates: in singlicate; n = 1
[1] = tested on: MYO3A
[2] = tested on: MYO3B
[3] = tested on: T1, NDR1
T1 construct: gene STK38

[4] = tested on: NDR2
[5] = tested on: NEK10
[6] = tested on: NEK11
[7] = tested on: NEK1
[8] = tested on: NEK2
[9] = tested on: NEK3
[10] = tested on: NEK4
[11] = tested on: NEK5
[12] = tested on: NEK6
[13] = tested on: NEK7
[14] = tested on: NEK9
[15] = tested on: T2, NIK
T2 construct: gene MAP3K14

[16] = tested on: T3, NIM1
T3 construct: gene MGC42105

[17] = tested on: NLK
[18] = tested on: T4, OSR1
T4 construct: gene OXSR1

[19] = tested on: PAK1
[20] = tested on: PAK2
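Further: KINOMEscan kinase panel screen.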

Compound | %Inh [1] [%] | %Inh [2] [%] | %Inh [3] [%] | %Inh [4] [%] | %Inh [5] [%] | %Inh [6] [%] | %Inh [7] [%] | %Inh [8] [%] | %Inh [9] [%] | %Inh [10] [%] | %Inh [11] [%] | %Inh [12] [%] | %Inh [13] [%] | %Inh [14] [%] | %Inh [15] [%] | %Inh [16] [%] | %Inh [17] [%] | %Inh [18] [%] | %Inh [19] [%] | %Inh [20] [%]
NS(=O)(=O)c1cccc(N/C=C2\C(=O)Nc3ccc(S(=O)(=O)Cc4c(Cl)cccc4Cl)cc32)c1 [GSK398099] | 14 | 0 | 0 | 0 | 0 | 0 | 10 | 21 | 10 | 0 | 26 | 0 | 0 | 13 | 2 | 0 | 20 | 9 | 0 | 0
CC(=O)c1c(C)c2cnc(Nc3ccc(N4CCNCC4)cn3)nc2n(C2CCCC2)c1=O | 11 | 0 | 0 | 0 | 13 | 0 | 0 | 0 | 36 | 0 | 1 | 0 | 0 | 0 | 3 | 0 | 29 | 0 | 0 | 0
Cn1cncc1C(=O)NC1CCN(c2ccnc(Nc3ccc(F)cc3)n2)C1 (stereo not shown) [GSK1379717] | 15 | 0 | 0 | 0 | 0 | 0 | 0 | 0 | 21 | 3 | 17 | 0 | 0 | 0 | 25 | 24 | 13 | 0 | 0 | 0
CC[C@@H]1CO[C@H](C(=O)Nc2ccccc2)CN1c1cc(-c2ccc3c(N)n[nH]c3c2)nc(NC)n1 [GSK2376236] | 19 | 0 | 0 | 5 | 0 | 0 | 0 | 10 | 4 | 0 | 19 | 0 | 0 | 19 | 0 | 0 | 17 | 14 | 15 | 7
COC(=O)C(NC(=O)NC1CCN(c2ccnc(Nc3ccc(F)cc3)n2)C1)c1ccccc1 (stereo not shown) [GSK1379712] | 0 | 0 | 14 | 32 | 0 | 0 | 2 | 0 | 9 | 0 | 6 | 0 | 0 | 16 | 4 | 37 | 2 | 0 | 0 | 1
Cc1ccc(NC(=O)Nc2ccc(Cl)cc2)cc1-c1ccc(C(=O)Nc2ccncc2)cc1 [GSK1398472] | 22 | 0 | 17 | 0 | 13 | 0 | 3 | 0 | 10 | 6 | 10 | 0 | 0 | 0 | 22 | 16 | 11 | 5 | 0 | 0
COc1nccc(-c2c(-c3ccc(F)cc3)ncn2CCCN2CCOCC2)n1 [SB-282852] | 5 | 0 | 16 | 0 | 0 | 2 | 0 | 0 | 29 | 0 | 0 | 0 | 0 | 0 | 18 | 34 | 0 | 0 | 0 | 0
COc1ccc(CSc2nnc(-c3ccc4c(c3)CCO4)o2)cc1 | 0 | 0 | 0 | 0 | 0 | 0 | 10 | 0 | 26 | 0 | 0 | 0 | 0 | 0 | 0 | 0 | 0 | 0 | 18 | 9
O=C1NC(=O)C(c2ccc(Cl)cc2)=C1Nc1cccc(Cl)c1 [SB-317651] | 5 | 8 | 12 | 0 | 0 | 0 | 0 | 0 | 16 | 0 | 6 | 0 | 0 | 0 | 5 | 12 | 0 | 0 | 2 | 17
COc1ccc(Nc2nccc(NCCNC(=O)Nc3cc(C)ccc3C)n2)cc1 [GSK1379899] | 0 | 0 | 0 | 0 | 2 | 11 | 0 | 0 | 0 | 4 | 0 | 0 | 8 | 5 | 11 | 0 | 0 | 2 | 0 | 0
Fc1ccc(-c2nc3n(c2-c2ccncc2)CCS3)cc1 [GI98581] | 12 | 0 | 0 | 0 | 14 | 9 | 0 | 0 | 6 | 38 | 8 | 6 | 0 | 8 | 2 | 10 | 64 | 5 | 0 | 6
